According to PubChem BioAssay AID1903 (Southern Research Specialized Biocontainment Screening …, 2009):
Values joined by “and” are separate entries in the source; they are usually repeats but may differ in a detail not shown here. Identical values can stand only once. The campaign covered roughly 310,000 compounds. About 1,200 (0.39%) were called active. These entries were drawn from the full list. Potency and affinity values are given separately. Unmarked numbers belong to inactive results. No rule for the calls is given here.

The compounds below were run against Large T antigen (Simian virus 40) (UniProt P03070) (assay: TAg ATPase/helicase activity blockers – biochemical (AID 1903)). Conditions: SV40 large T antigen ATPase/helicase inhibition assay; at 20 µM; hits give high values.
Large T antigen (Simian virus 40), sequence (P03070 whole entry, looked up): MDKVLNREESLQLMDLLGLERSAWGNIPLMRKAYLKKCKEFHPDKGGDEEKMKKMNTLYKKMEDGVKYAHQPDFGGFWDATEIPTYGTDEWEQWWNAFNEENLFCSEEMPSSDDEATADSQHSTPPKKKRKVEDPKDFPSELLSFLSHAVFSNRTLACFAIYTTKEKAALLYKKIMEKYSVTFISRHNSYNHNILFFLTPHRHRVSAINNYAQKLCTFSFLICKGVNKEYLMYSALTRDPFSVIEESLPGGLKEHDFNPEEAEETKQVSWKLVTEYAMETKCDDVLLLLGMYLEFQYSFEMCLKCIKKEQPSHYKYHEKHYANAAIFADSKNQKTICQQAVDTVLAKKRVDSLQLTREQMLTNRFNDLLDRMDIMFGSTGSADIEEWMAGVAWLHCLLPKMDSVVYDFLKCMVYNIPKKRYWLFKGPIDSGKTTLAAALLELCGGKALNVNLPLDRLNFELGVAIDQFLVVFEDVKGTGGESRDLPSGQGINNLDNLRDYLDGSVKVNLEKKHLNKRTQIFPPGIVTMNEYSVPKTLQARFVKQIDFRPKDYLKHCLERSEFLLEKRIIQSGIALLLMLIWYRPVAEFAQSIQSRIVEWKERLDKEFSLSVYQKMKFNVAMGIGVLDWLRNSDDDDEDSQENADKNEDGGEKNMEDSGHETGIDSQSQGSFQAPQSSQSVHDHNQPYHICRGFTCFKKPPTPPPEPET

In the case of `Nc1ccc(C(=O)O)cc1`, the inhibition is reported as 4.17% and 15.4% and 26%.
In the case of `COc1ccc(C2CC(=O)N3CN(c4ccc(C)c(Cl)c4)CSC3=C2C#N)cc1OC` (stereo not drawn), the inhibition is reported as 36.9% and 28.8%.

First: O=C(O)c1ccc(C(=O)C(=O)c2ccccc2)cc1
Second: O=C(O)c1ccccc1SSc1ccccc1C(=O)O
The inhibition of the first is higher: 13.3% for the first, 1.77% for the second.

Compared with `Cc1cc(NC(=O)CCC(=O)N(Cc2ccccc2)C(C(=O)NC2CCCC2)c2ccco2)no1` (stereo not drawn), `CC(=O)c1cc2c(cc1N(C(=O)c1ccco1)C(C(=O)NC1CCCC1)c1ccccc1F)OCO2` (stereo not drawn) is lower in inhibition: 10.2% for the first, 1.47% for the second.

Compared with `O=C(CS(=O)CC(=O)Nc1ccccc1-c1ccccc1)Nc1ccc(F)cc1` (stereo not drawn), `O=C(NNC(=O)c1ccc(O)cc1O)c1ccc(-c2ccccc2)cc1` is lower in inhibition: 6.05% for the first, 3.4% for the second.

Going from `Cc1ccc(Cn2c(=O)c3ccccc3n3c(CCC(=O)NCCN4CCOCC4)nnc23)cc1` to `CCc1ccc2c(CN3CCOCC3)cc(=O)oc2c1`, the inhibition falls from 3.95% to 3.81%.

First: COc1cc(/C=C(\C#N)c2ccccn2)ccc1OCc1ccc(Cl)cc1
Second: COc1cc(/C=C(\C#N)c2ccccn2)ccc1OCc1ccccc1
The inhibition of the first is higher: 12.1% for the first, 4.85% for the second.

Compared with `Cn1c(/C(C#N)=C/c2ccc(O)cc2)nc2ccccc21`, `Cn1c(/C(C#N)=C/c2cccc(O)c2)nc2ccccc21` is higher in inhibition: 9.77% for the first, 12.6% for the second.

Compared with `O=C(C1CCN(S(=O)(=O)c2cccnc2)CC1)N1CCN(c2cccc(Cl)c2)CC1`, `CC1CCN(S(=O)(=O)c2ccc(NC(=O)c3ccncc3)cc2)CC1` is higher in inhibition: 3.44% for the first, 7.49% for the second.

First: Cc1ccc2c(NC(=O)C3CC3)c(C)ccc2n1
Second: CCc1noc(C)c1C(=O)Nc1ccc(S(=O)(=O)N2CCCC(C)C2)cc1 (stereo not drawn)
The inhibition of the first is higher: 13.3% for the first, 10% for the second.

Going from `O=C(CCNC(=O)N1CC(=O)Nc2ccccc21)NCc1cccc(Cl)c1` to `COc1ccc(S(=O)(=O)N(CCc2ccccc2)CC(=O)NCCCO)cc1`, the inhibition falls from 8.76% to 6.27%.

First: CCC(Sc1ccccc1C(=O)O)C(=O)O (stereo not drawn)
Second: CC(/C=C1\SC(=S)N(C(C(=O)O)C(C)C)C1=O)=C\c1ccccc1 (stereo not drawn)
The inhibition of the first is lower: 1.42% for the first, 15.2% for the second.

Going from `CCOC(=O)C1CCN(C(=O)COc2cccc(C)c2)CC1` to `CS(=O)(=O)N(CC(=O)N1CCC(C(N)=O)CC1)Cc1ccc(Cl)c(Cl)c1`, the inhibition rises from 4.64% to 6.63%.

First: CCCCn1c(N)c(N(CC(C)C)C(=O)CSc2n[nH]c(-c3ccc(C)cc3)n2)c(=O)[nH]c1=O
Second: CC(C)Sc1nc2c(c(=O)n(C)c(=O)n2C)n1Cc1ccc(Cl)cc1
The inhibition of the first is higher: 13% for the first, 3.02% for the second.

First: CCOC(=O)c1sc(NC(=O)c2cc3ccccc3o2)nc1C
Second: CCOC(=O)c1c(C)c(C(=O)Nc2ccccc2)c(C)n1CC
The inhibition of the first is lower: -6.17% for the first, 10.4% for the second.

Compared with `Cc1ccccc1C(=O)Nc1ccccc1N1CCCCC1`, `CCC(=O)Nc1ccc(N2CCCCC2)c(C(=O)Nc2ccccc2C)c1` is higher in inhibition: -0.09% for the first, 0.82% for the second.

Compared with `CCOC(=O)c1c(C)c(C(=O)Nc2ccc3c(c2)OCCO3)c(C)n1CC`, `CCOC(=O)c1cnc(-n2nc(C)cc2C)nc1NCc1ccc2c(c1)OCO2` is higher in inhibition: 0.47% for the first, 17.1% for the second.

Compared with `CCCCOC(=O)Nc1ccc(C(N)=O)cc1`, `CCCCOC(=O)Nc1ccc(C(=O)OC)cc1` is lower in inhibition: 12.3% for the first, 6.13% for the second.

First: Cc1ccc(NC(N)=S)cc1
Second: Cc1ccc(NC(=S)c2ccc(N(C)C)cc2)cc1
The inhibition of the first is higher: 8.99% for the first, -10.2% for the second.

Going from `COC(=O)C1=CN(Cc2ccccc2)C=C(C(=O)OC)C1c1ccc(OC)c(OC)c1` to `COc1ccc(NC(=O)c2cc(-c3ccccc3)on2)cc1OC`, the inhibition falls from 7.64% to 6.07%.

First: Cc1ccc(N(C(=O)CNC(=O)c2ccco2)C(C(=O)NC2CCCCC2)c2ccncc2)c(C)c1 (stereo not drawn)
Second: CCC1CCCCN1S(=O)(=O)c1ccc(NC(=O)c2ccncc2)cc1 (stereo not drawn)
The inhibition of the first is higher: 23.9% for the first, -1.25% for the second.

Compared with `COC(=O)c1c(-c2ccc(F)cc2)csc1NC(=O)C1CCCO1` (stereo not drawn), `COC(=O)c1ccc(-c2nc(O)c3cnccn23)cc1` is lower in inhibition: 12% for the first, 4.33% for the second.

First: COc1ccc(-c2cc(=O)oc3c(C)c(O)ccc23)cc1
Second: COc1ccc(-c2cc(=O)oc3cc(O)ccc23)cc1
The inhibition of the first is lower: 6.62% for the first, 7.73% for the second.

First: O=C(Nc1cccc2cccnc12)c1ccccc1Cl
Second: C/C(=N\NC(=O)c1cc(C)[nH]n1)c1ccc(-c2ccccc2)cc1
The inhibition of the first is lower: 1.03% for the first, 5.47% for the second.

Going from `CCc1ccccc1N1CSC2=C(C#N)C(c3cc(OC)c(OC)cc3OC)CC(=O)N2C1` (stereo not drawn) to `COc1ccc(N2CSC3=C(C#N)C(c4cc(OC)c(OC)cc4OC)CC(=O)N3C2)c(OC)c1` (stereo not drawn), the inhibition rises from 16.6% to 61.9%.

First: COc1ccc(N2CSC3=C(C#N)C(c4cc(OC)ccc4OC)CC(=O)N3C2)c(OC)c1 (stereo not drawn)
Second: COc1ccc(OC)c(C2CC(=O)N3CN(c4cccc(Cl)c4C)CSC3=C2C#N)c1 (stereo not drawn)
The inhibition of the first is lower: 34.1% for the first, 45.4% for the second.

First: COc1cc(C2CC(=O)N3CN(c4ccccc4C)CSC3=C2C#N)cc(OC)c1OC (stereo not drawn)
Second: COc1ccc(/C=C2\SC(=S)N(NS(=O)(=O)c3ccccc3)C2=O)c(OC)c1
The inhibition of the first is lower: -11.8% for the first, 11.9% for the second.

Going from `CC(C)C[C@H](NC(=O)c1nc[nH]c1C(=O)NCc1ccc(CNC(=O)OC(C)(C)C)cc1)C(=O)OC(C)(C)C` to `O=C(O)c1ccc(NC(CSCc2ccc(F)cc2)C(=O)O)c([N+](=O)[O-])c1` (stereo not drawn), the inhibition falls from 1.84% to -4.05%.

First: CCOc1cc2[nH]c(=O)n(Cc3ccccc3)c(=O)c2cc1OCC
Second: Cn1c(Oc2ccc(Cl)c3cccnc23)nc2c1c(=O)n(Cc1ccccc1Cl)c(=O)n2C
The inhibition of the first is lower: 3.82% for the first, 5.38% for the second.

Going from `Cc1cc(C)c(C#N)c(N)n1` to `Cc1ccc(C)c(NC(=O)c2cc(-c3ccccc3O)n[nH]2)c1`, the inhibition falls from 20.5% to 3.34%.

First: CN(C)S(=O)(=O)c1ccc(C(=O)Nc2ccn(C)n2)cc1
Second: CCC1CCCCN1S(=O)(=O)c1ccc(NC(=O)c2cccnc2)cc1 (stereo not drawn)
The inhibition of the first is lower: 4.29% for the first, 16.2% for the second.

Going from `COc1ccccc1Nc1nc(N)nc(CN2CCN(Cc3ccc4c(c3)OCO4)CC2)n1` to `CN1CCN(c2nc3c(c(=O)n(C)c(=O)n3C)n2Cc2ccc(Cl)cc2)CC1`, the inhibition falls from 11.3% to 3.78%.

Going from `CC(SCC(=O)NC12CC3CC(CC(C3)C1)C2)C(=O)O` (stereo not drawn) to `CC(C(=O)NC1CCCCC1)N1C(=O)C2C3C=CC(C3)C2C1=O` (stereo not drawn), the inhibition falls from 9.37% to 3.95%.

First: Cc1ccc(-c2cc(C(F)(F)F)n3ncc(C(=O)N4CCN(C)CC4)c3n2)cc1
Second: CCS(=O)(=O)c1ncc(Cl)c(C(=O)Nc2ccc(C)cc2)n1
The inhibition of the first is lower: -2.21% for the first, 7.02% for the second.

Going from `O=C(O)C(Cc1ccccc1)N1C(=O)/C(=C/c2ccccc2)SC1=S` (stereo not drawn) to `CC(=C\c1ccccc1)/C=C1/SC(=S)N(C(C(=O)O)C(C)C)C1=O` (stereo not drawn), the inhibition rises from 16% to 18.4%.

Compared with `O=C(O)CC(C(=O)O)N1C(=O)/C(=C/C=C/c2ccco2)SC1=S` (stereo not drawn), `N#CC(C#N)=C1C=CC=CN1/C(=C\c1ccco1)C(=O)c1ccc(-c2ccccc2)cc1` is lower in inhibition: 53.1% for the first, 28.2% for the second.

Compared with `CCCC(C(=O)NC1CCCC1)N(CCN(CC)CC)C(=O)c1snc(C(N)=O)c1N` (stereo not drawn), `O=C(NC1CCCC1)C1CCN(C(=O)NCc2ccccc2)CC1` is higher in inhibition: 7.08% for the first, 8.69% for the second.

Going from `CC1CCCN(S(=O)(=O)c2ccc(NC(=O)CNC3CCCC3)cc2)C1` (stereo not drawn) to `CC1CCCN(C(=S)Nc2ccc(Nc3ccccc3)cc2)C1` (stereo not drawn), the inhibition rises from 4.39% to 14.1%.

First: Cc1ccc(S(=O)(=O)n2nccc2-c2c(-c3ccc(Cl)cc3)noc2C)cc1
Second: O=S(=O)(NCC1CCCO1)c1ccc(Cl)cc1 (stereo not drawn)
The inhibition of the first is higher: 6.88% for the first, 1.99% for the second.

Compared with `O=C(c1cc2ccccc2o1)N1CCC(N2CCC(C(=O)N3CCCC3)CC2)CC1`, `O=C(c1cc([N+](=O)[O-])ccc1N1CCCC1)N1CCCCC1` is lower in inhibition: 5.34% for the first, 1.67% for the second.

Compared with `Cc1cc(-n2c(C)cc(C(=O)CN3C(=O)NC4(CCCCCC4)C3=O)c2C)no1`, `CCOC(=O)N1CCN(Cc2cccs2)CC1` is higher in inhibition: -2.03% for the first, 5.2% for the second.

Compared with `CC1(C)CC(=O)C(C=Nc2ccccc2)=C(O)C1`, `CC1(C)CC(=O)C(C=Nc2ccc(N)cc2)=C(O)C1` is higher in inhibition: -6.01% for the first, 28.8% for the second.

First: Oc1c(C=Nc2ccccc2)sc2ccccc12
Second: O=C1CC(c2ccccc2)CC(O)=C1C=Nc1ccc(O)cc1 (stereo not drawn)
The inhibition of the first is lower: 21.4% for the first, 30.3% for the second.

Compared with `COc1ccc(N=CC2=C(O)CCCC2=O)cc1`, `O=C1CCCC(O)=C1C=Nc1cccc(C(F)(F)F)c1` is lower in inhibition: 18.6% for the first, 2.45% for the second.

First: N#CC(C#N)=C1C=CC=CN1/C(=C\c1ccccc1)C(=O)c1cccs1
Second: Cc1c(O)ccc2c(=O)c(-c3nncn3-c3ccccc3)coc12
The inhibition of the first is higher: 4.44% for the first, 2.48% for the second.

First: COCCN(CCOC)S(=O)(=O)c1ccc(C(=O)NC2CCN(Cc3ccccc3)CC2)cc1
Second: OCC1CCCN(C(=S)Nc2ccc(Oc3ccccc3)cc2)C1 (stereo not drawn)
The inhibition of the first is lower: 4.79% for the first, 5.94% for the second.

Going from `O=C(O)[C@@H](O)[C@H](O)C(=O)O` to `O=C(O)[C@H](O)[C@@H](O)C(=O)O`, the inhibition falls from 16.5% to 3.59%.

`CSc1ccc(-c2nc(O)c3cnccn23)cc1` gave an inhibition of 27.6%.
